Assay results from PubChem BioAssay (EPA / NIEHS).
Results filed as inconclusive are left out. Active and inactive are the calls of the source. The calls were made as follows: active = hit-call score of the fitted dose curve at least 0.9, where 1 is the maximum; inconclusive = response in the unintended direction; inactive = score below 0.9.

Target: Estrogen receptor (Homo sapiens) (UniProt P03372)
Experiment: ATG_ERa_TRANS: Attagene TRANS-FACTORIAL HepG2 Assay for human Estrogen Receptor alpha (ERa) (AID 2282970)
Conditions: HepG2 Attagene TRANS ERa GAL4 reporter, mRNA
Protocol: ATG_TRANS is a cell-based, multiplexed-readout assay that uses HepG2, a human liver cell line, with measurements taken at 24 hours after chemical dosing in a 24-well plate.ATG_ERa_TRANS is one of 30 assay component(s) measured or calculated from the ATG_TRANS assay. It is designed to make measurements of mRNA induction, a form of inducible reporter, as detected with fluorescence intensity signals by Reverse transcription polymerase chain reaction (RT-PCR) and Capillary electrophoresis technology.Data from the assay component ATG_ERa_TRANS was analyzed into 1 assay endpoint. This assay endpoint, ATG_ERa_TRANS, was analyzed in the positive analysis fitting direction relative to DMSO as the negative control and baseline of activity. Using a type of inducible reporter, measures of mRNA for gain-of-signal activity can be used to understand the reporter gene at the transcription factor-level as they relate to the gene ESR1. Furthermore, this assay endpoint can be referred to as a primary readout, because this assay has produced multiple assay endpoints where this one serves a reporter gene function. To generalize the intended target to other relatable targets, this assay endpoint is annotated to the nuclear receptor intended target family, where the subfamily is steroidal.
Human liver HepG2 cells are transiently transfected with multiple reporter transcription units (MRTUs) in 6-well plates using FuGene 6 reagent (Roche; 3 ml FuGene/1 mg DNA). The MRTU constructs are regulated by a cis-regulating element (promoter). […] A major difference between the CIS and TRANS system is that in CIS activities of endogenous TFs are measured, whereas the TRANS assay evaluates changes in activities of exogenous, chimeric NR-Gal4 proteins. […] At the end of 24 hour incubation, total RNA was isolated using TriZol reagent (Invitrogen). The isolated RNA is then reverse-transcribed using oligo(dT) primer and Mo-MLV reverse transcriptase (Invitrogen) with DNAse I (Ambion) treatment for 30 min. The one-tenth of the produced cDNA was amplified by PCR using Taq DNA polymerase (Invitrogen) and two reporter sequence-specific primers. The PCR products were fluorescently labeled by primer extension with 6-arboxyfluorescein (6-FAM) 5'-labeled reporter sequence-specific primer (2 min at 95 C, 20 s at 68 C and 10 min at 72 C) and these products were digested with 5U of HpaI (New England Biolabs) for 2h at 37 C. […] The raw capillary electrophoresis data was processed using Attagraph software (Attagene).

Chain of Estrogen receptor (Homo sapiens) (P03372 whole entry, looked up): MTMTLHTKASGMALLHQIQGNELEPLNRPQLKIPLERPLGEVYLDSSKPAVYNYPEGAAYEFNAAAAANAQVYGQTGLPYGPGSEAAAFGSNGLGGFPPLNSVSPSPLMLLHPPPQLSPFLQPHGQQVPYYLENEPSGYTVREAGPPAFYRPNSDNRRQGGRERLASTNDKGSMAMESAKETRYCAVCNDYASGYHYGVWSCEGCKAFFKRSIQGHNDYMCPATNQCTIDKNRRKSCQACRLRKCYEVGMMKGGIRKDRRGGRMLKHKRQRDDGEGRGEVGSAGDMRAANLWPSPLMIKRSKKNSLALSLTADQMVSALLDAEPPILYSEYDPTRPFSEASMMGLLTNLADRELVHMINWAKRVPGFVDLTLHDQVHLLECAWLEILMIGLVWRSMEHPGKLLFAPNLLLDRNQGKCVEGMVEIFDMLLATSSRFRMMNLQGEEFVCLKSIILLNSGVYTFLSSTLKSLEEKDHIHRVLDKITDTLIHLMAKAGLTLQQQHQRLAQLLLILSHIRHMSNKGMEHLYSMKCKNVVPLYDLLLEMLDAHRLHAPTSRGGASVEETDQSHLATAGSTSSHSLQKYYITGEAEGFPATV

Compound | outcome | AC50
CC(C)(C)NC(=O)[C@H]1CC[C@H]2[C@@H]3CC[C@H]4NC(=O)C=C[C@]4(C)[C@H]3CC[C@]12C | inactive | –
CCCCC1C(=O)N(c2ccccc2)N(c2ccccc2)C1=O | inactive | –
C[Si](C)(C)N[Si](C)(C)C | inactive | –
Cc1c(Cl)cccc1Cl | inactive | –
CCCCC(CC)COC(=O)/C=C/c1ccc(OC)cc1 (stereo not given) | inactive | –
Oc1ccc(-c2ccccc2)c(Cl)c1 | – | 9.14 µM (active)
CC(CCC(=O)O)(c1ccc(O)cc1)c1ccc(O)cc1 | – | 16.4 µM (active)
CC(C)(CO)COC(=O)C(C)(C)CO | inactive | –
O=C1CCCCCCCCCCCN1 | inactive | –
CCCCCCCCCCCC(C)=O | – | 11.6 µM (active)
CCOC(=O)C1=NN(c2ccc(Cl)cc2Cl)C(C)(C(=O)OCC)C1 (stereo not given) | inactive | –
CCCSSCCC | inactive | –
CCCCCCCCCCCCc1ccc(O)cc1 | – | 0.0847 µM (active)
CCN1CN(CC)CN(CC)C1 | inactive | –
CC(C)c1ccc(O)c(C(C)C)c1 | – | 33.4 µM (active)
Cc1cc(C)c(C=O)c(C)c1 | inactive | –
CCOc1ccc(NC(N)=O)cc1 | inactive | –
Cc1noc(NS(=O)(=O)c2ccc(N)cc2)c1C | inactive | –
CC(C)CO | inactive | –
C=C[C@@]1(C)CC(=O)[C@]2(O)[C@@]3(C)[C@@H](O)CCC(C)(C)[C@@H]3[C@H](O)[C@H](OC(C)=O)[C@@]2(C)O1 | – | 2.1 µM (active)

Compound | outcome | AC50
C=CCOC(=O)c1ccc(C(=O)OCC=C)c(C(=O)OCC=C)c1 | inactive | –
CC(=O)OCC=C(C)C | inactive | –
CCCCNC(=S)NCCCC | inactive | –
CC/C=C\C/C=C\C/C=C\CCCCCCCC(=O)OC | inactive | –
CCCCC1CCC(=O)O1 (stereo not given) | inactive | –
CCCC/C=C/C=C\C=O | inactive | –
CCCCCOC(=O)CCCCC | inactive | –
Cc1ccc2c(c1)CCCN2 | inactive | –
O=C(O)C1CCC(C(=O)O)CC1 (stereo not given) | inactive | –
CC(C)(C)C1CCC(=O)CC1 | inactive | –
CC(C)CCOCc1ccccc1 | inactive | –
CC(=O)CCC1=C(C)CCCC1(C)C | – | 13 µM (active)
CC(=O)C(C)C | inactive | –
CC(=O)OCCc1ccccc1 | inactive | –
CCC1(C)C(=O)N(Cl)C(=O)N1Cl (stereo not given) | inactive | –
CCCCCC[C@@H](O)C/C=C\CCCCCCCC(=O)OCC(O)CO (stereo not given in full) | inactive | –
CC1OC(=O)C(C)OC1=O (stereo not given) | inactive | –
COc1nccnc1CC(C)C | inactive | –
Cc1c(O)cccc1O | – | 46.1 µM (active)
Clc1cc(Cl)c(Cl)c(Cl)c1Cl | – | 27 µM (active)
